Screening results (PubChem)
An excerpt weighted towards active compounds, which were near 4.6% of everything screened.
TRHR ag – agonists of human TRH receptor | P34981 | TRHR cells, calcium flux fluo-8, FDSS agonist mode | activation, % at 2 µM | 360,000 tested, 0.18% active | AID 493084
Target sequence (P34981 whole entry, looked up): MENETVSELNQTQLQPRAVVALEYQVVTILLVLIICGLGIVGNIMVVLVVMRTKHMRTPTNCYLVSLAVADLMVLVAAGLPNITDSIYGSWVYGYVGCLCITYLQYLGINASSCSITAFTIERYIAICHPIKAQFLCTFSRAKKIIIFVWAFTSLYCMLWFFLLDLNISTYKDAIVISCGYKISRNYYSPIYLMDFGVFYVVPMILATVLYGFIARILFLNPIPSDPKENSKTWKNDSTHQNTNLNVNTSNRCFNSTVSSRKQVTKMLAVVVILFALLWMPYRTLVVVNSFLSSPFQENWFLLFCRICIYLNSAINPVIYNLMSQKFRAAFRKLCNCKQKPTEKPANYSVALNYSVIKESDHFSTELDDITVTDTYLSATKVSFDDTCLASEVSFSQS
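TRHR-expressing cells, plated overnight in medium with 10% serum, were loaded with fluo-8 calcium dye at room temperature. After a 10 s baseline, library compound was pin-added and calcium release was recorded kinetically (ex 480/em 530) as agonist response.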
D1 antag – blocks dopamine activation of the human D1 receptor; 360,000 tested, 3.2% active; P21728; AID 504652; activity change, negative = inhibition, % at 10 µM; HEK293 TREx D1 cells, calcium flux, dopamine EC80; active compounds read low; in the data active means activity change below about -30%
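Compound effects on dopamine-evoked calcium signalling were measured in tetracycline-induced HEK293 Trex D1 cells. Dopamine at EC80 followed a 180 s compound pre-read, and fluorescence was tracked kinetically for 180 s more.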
D1 potentiator – enhances dopamine response at the human D1 receptor. P21728. HEK293 TREx D1 cells, calcium flux, dopamine EC20 potentiation. potentiation, % at 10 µM. 360,000 tested, 0.036% active. AID 504651; in the data active means potentiation above about 30%
TRHR enhancer – allosteric enhancers of human TRH receptor. P34981. TRHR cells, fluo-8 calcium fluorescence, EC20 TRH enhancement. enhancement, % at 2 µM. 360,000 tested, 0.66% active. AID 493056; in the data active means enhancement above about 30%
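Enhancer read-out: after compound pinning and an initial kinetic agonist-mode read, an EC20 of TRH (10 nM final) was injected and fluo-8 calcium signal (Ex 480/Em 530) followed at 1 s/cycle for 100 cycles in TRHR-expressing cells.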
D1 ag – activates the human D1 dopamine receptor; P21728; HEK293 T-REx D1 cells, calcium flux, agonist mode; AID 504660; activation, % at 2 µM; 360,000 tested, 1% active
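Agonism was scored from calcium flux recorded over 180 s (1 read/s) after pintool compound addition, following a 10-cycle baseline. Cells were inducible force-coupled HEK293 TREx D1, plated overnight at 30 C and loaded with no-wash calcium dye.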
Hits are given with their value; - = inactive; . = no result shown; ! = a repeat was not active. Unless noted, no stated cut-off is given here; in the data, active means activation above about 30%; inactive means the rest.

SMILES | TRHR ag | D1 antag | D1 potentiator | TRHR enhancer | D1 ag
CN1CCN(c2nc(-c3cccnc3)nc3scc(-c4ccccc4)c23)CC1 | - | - | - | - | -
Cc1cccc(NC(=O)C2(c3ccccc3)CC2(Cl)Cl)c1 (stereo not given) | - | -64 | - | - | -
Cn1c(=O)n(Cc2ccccc2Cl)c(=O)c2c1[nH]c(=S)n2C | - | - | - | - | -
CC(=O)c1cccc(NC(=O)C2=CC(c3ccc(F)cc3)=NS(=O)(=O)N2C)c1 | - | - | - | - | -
Cc1ccc(C(=O)CCS(=O)(=O)c2ccc(Br)cc2)cc1 | - | - | - | - | -
Cc1cnc(NC(=O)CSc2ncc(-c3ccccc3)n2Cc2ccco2)s1 | - | -31.7 | - | - | 79.3
CCOc1ccc(OCc2ccc(C(=O)N3CCCC(C)C3)cc2)cc1 (stereo not given) | - | -30.4 | - | - | -
COc1ccc(OCCCC(=O)Nc2cccc(C(C)=O)c2)cc1 | - | -47 | - | - | -
CC(C)N1CCc2c(sc(NC(=O)c3cc4cc([N+](=O)[O-])ccc4s3)c2C(N)=O)C1 | - | - | - | - | 35
Nc1nn(-c2ccccc2)c(N)c1N=Nc1ccc2c(c1)OCO2 | - | -45 | - | - | -
COc1cccc(CCN2CCC(CNS(=O)(=O)c3cc(-c4cc(C)no4)ccc3C)CC2)c1 | - | -55 | - | - | -
CC(C)c1cccc(C2=CC(=O)C[C@H](c3ccc(F)cc3)C2)c1 | - | -39 | - | - | -
Cc1ccnc(NC(=O)CCC(=O)N(CC(=O)NCc2ccc(F)cc2)CC2CCCO2)c1 (stereo not given) | - | - | - | - | -
CCc1ccc(NC(=O)Cn2c(=O)n(CCC(=O)N3CCc4ccccc4C3)c(=O)c3ccccc32)cc1 | - | -31 | - | - | -
Cc1ccc(C(=O)NC(C)c2ccc(F)cc2)cc1 (stereo not given) | - | - | - | - | -
COCCNC(=O)CN(c1ccccc1OC)S(C)(=O)=O | - | -30 | - | - | -
C/C(=N\NS(=O)(=O)c1cccc([N+](=O)[O-])c1)c1cccnc1 | - | - | - | - | -
Cc1ccc(S(=O)(=O)c2nnn(-c3cccc(F)c3)c2N)cc1 | - | -33 | - | - | -
CC(=O)c1ccc(S(=O)(=O)N(C)CC(=O)NCc2ccco2)cc1 | - | - | - | - | -
CN1CCN(S(=O)(=O)c2ccc(NC(=O)COc3ccccc3Cl)cc2)CC1 | - | -53 | - | - | -
CC(=O)c1c(C)n(-c2ccccc2)c2ccc(O)cc12 | - | -38.1 | - | - | -
Cc1cccc(C(=O)NCCC(=O)Nc2ccc(F)c([N+](=O)[O-])c2)c1 | - | - | - | - | -
CCc1ccc(-c2cc(C)no2)cc1S(=O)(=O)NCCc1ccc(OC)c(OC)c1 | - | -35.6 | - | - | -
COc1ccc(CNCc2cc(Cl)ccc2O)cc1 | - | - | - | - | 38.3
CCc1ccc(-c2cc(C)no2)cc1S(=O)(=O)N1CCCN(Cc2ccc(F)cc2)C1 | - | -31 | - | - | -
SMILES | TRHR ag | D1 antag | D1 potentiator | TRHR enhancer | D1 ag
CCOc1ccc(CN2CCN(c3ncnc4scc(-c5ccccc5)c34)CC2)cc1 | - | - | - | - | -
CC1=C(C(=O)OC2CCCCCC2)C(c2ccc(C)o2)C2=C(CCCC2=O)N1 (stereo not given) | - | -32.9 | - | - | -
CCC1CCCCN1CCCNC(=O)c1cn(CC)c2ccc(S(=O)(=O)N(C)C3CCCCC3)cc2c1=O (stereo not given) | - | -38.2! | - | - | -
COc1cccc(CNC(=O)Cc2csc(NC(=O)Nc3ccccc3OC)n2)c1 | - | - | - | - | -
Cc1ccc(NC(=O)Cn2cc(S(=O)(=O)c3ccc(C)cc3)c(=O)c3cc(F)ccc32)cc1 | - | - | - | - | -
CCc1ccc(O)c(CNCCNCc2cc(CC)ccc2O)c1 | - | - | - | - | 31
Cc1cc(=O)[nH]c(/N=C(\N)Nc2ccc(SC(F)F)cc2)n1 | - | - | - | - | -
CCCCOc1ccccc1C1NC(=O)NC(C)=C1C(=O)OCc1ccco1 (stereo not given) | - | - | - | - | -
O=C(COc1ccccc1-c1ccccc1)N/N=C/c1cccc2ccccc12 | - | - | - | - | -
CC1CCCCN1C(=S)Nc1ccc2nc3n(c(=O)c2c1)CCCCC3 (stereo not given) | - | - | - | - | -
COc1ccc(-c2onc(C)c2C)cc1S(=O)(=O)NCc1ccc(C)o1 | - | - | - | - | -
COc1cc(/C=C2\SC(=S)N(C(C(=O)O)c3ccccc3)C2=O)ccc1O (stereo not given) | 50.0 | - | - | - | 82.2
Cc1ccc(S(=O)(=O)c2nnn(-c3ccc(F)c(Cl)c3)c2N)cc1 | - | - | - | - | 76
Cc1sc2nc(CSc3ccccc3)nc(N3CCN(C)CC3)c2c1C | - | -42 | - | - | -
Cc1ccc(NC(=O)c2ccccc2-c2ccccc2C(=O)O)cc1 | - | - | - | - | -
O=C(c1ccco1)N1CCN(C(=O)c2cc3ccccc3oc2=O)CC1 | - | - | - | - | -
CN(C)S(=O)(=O)c1ccc(C(=O)NCc2ccccn2)cc1 | - | - | - | - | -
COc1ccccc1N1CCN(/N=C\c2ccccc2)CC1 | - | - | - | - | -
Cc1ccc2nc(C3CCCN(C(=S)Nc4cccc(C)c4C)C3)[nH]c2c1 (stereo not given) | - | - | - | - | -
CCCN(C(=O)CSc1nc2ccccc2n1CC)C1CCS(=O)(=O)C1 (stereo not given) | - | -30 | - | - | -
Cc1cc(C(=O)OCC(=O)NC(=O)c2cccn2C)c2ccccc2n1 | - | - | - | - | 45.0
CC(=O)N1CCCc2cc(S(=O)(=O)N3CCCC(C(=O)N4CCN(c5ccccc5F)CC4)C3)ccc21 (stereo not given) | - | -38.8 | - | - | -
O=C(CSc1cccc2cccnc12)N/N=C/c1ccc(F)cc1 | - | -49.9 | - | - | -
COc1ccc(C2=NOC(COc3ccc([N+](=O)[O-])cc3)C2)cc1 (stereo not given) | - | -32.4 | - | - | -
COC(=O)COc1ccc(C(C2C(=O)CC(C)(C)CC2=O)C2C(=O)CC(C)(C)CC2=O)cc1 | - | - | - | - | -
CN(Cc1ccc(F)cc1)S(=O)(=O)c1nnc(NC(=O)c2ccccc2Br)s1 | - | -45! | - | - | -
Cc1nc2cc(-c3cccc(F)c3)nn2c(C)c1CCC(=O)N1CCN(c2ccc(F)cc2)CC1 | - | - | - | - | -
COCCn1c(=O)[nH]c2cc(C(=O)NCCCN3CCN(c4ccc(F)cc4)CC3)ccc2c1=O | - | -39 | - | - | -
Cc1ccc(C)c(N2CCN(CCCNC(=O)c3cnn(-c4ccccc4)c3C3CCN(C(=O)OC(C)(C)C)CC3)CC2)c1 | - | -42 | - | - | -
O=[N+]([O-])c1cccc(S(=O)(=O)N2CCN(S(=O)(=O)c3ccc4c(c3)OCCO4)CC2)c1 | - | - | - | - | -
